Test results from PubChem BioAssay (NCI).
About 83,000 compounds went through this panel and 20% of them were active in at least one assay; those are over-represented in the sample as a whole.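 96-well plates, one dose, 48 hours. Percent growth reported; active if below 10.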 Unmarked numbers belong to inactive results. The source made the active and inactive calls.

test system: HL-60(TB) leukemia; assay: NCI-60 one-dose screen, 48 h (100 = growth as untreated, 0 = no growth, -100 = all killed); settings: 10 µM unless noted

| SMILES | growth |
| --- | --- |
| O=C(O)C1C[C@](O)(c2ccc(F)cc2)[C@@H](c2ccc(F)cc2)O1 (some centres undefined) | 91.6% |
| Cc1ncc(C(=O)Nc2ccc(CN3CCN(C)CC3)c(C(F)(F)F)c2)cc1C#Cc1cnc(N)c2ccc(C#N)cc12 | 13.2% |
| Cc1ccc2nc3nc4ccc[nH]c4cc3c2c1 | 124% |
| CC(C)(C)c1ccc(OCCCCCCCN2CCNCC2)cc1 | -40.7% (active) |
| CON1C(=O)CC[C@]2(C)[C@H]3CC[C@@H]4C([C@@]5(C)CCC(=O)O5)CC[C@@]4(C)[C@]3(C)CC[C@H]2C1(C)C (some centres undefined) | 100% |
| COc1cc(/C=C2\CN(S(=O)(=O)c3ccc(C)cc3)C/C(=C\c3cc(CN4CCCC4)c(O)c(OC)c3)C2=O)cc(CN2CCCC2)c1O | -33.6% (active) |
| Nc1ccccc1SC1CC(=O)N(c2ccc(Cl)c(Cl)c2)C1=O (centres undefined) | 139% |
| O=c1[nH]nnc2c1ncn2C1OC(CO)C(O)C1O (centres undefined) | 25.2% |
| O=C1NC(=O)C2C(=O)NC(=O)C1C21CCc2ccccc21 (centres undefined) | 117% |
| Oc1ccc(C(c2ccc(O)cc2)c2ccc(Cl)cn2)cc1 | 101% |
| COC(=O)[C@H](Cc1cn(C)cn1)NC(=O)[C@H](CC(=O)OCc1ccccc1)NC(=O)Nc1cc(C(F)(F)F)cc(C(F)(F)F)c1 | -68.9% [100 µM] (active) |
| NS(=O)(=O)c1ccccc1NC(=O)Nc1nc2ccccc2s1 | 102% |
| CCN(C(=O)Nc1cccc2ccccc12)c1ccccc1 | 102% |
| CCCCCCCCNC(=O)[C@@H](N)CSCOC(C)=O | 83.6% |
| c1ccc(-c2nc3ccccc3s2)cc1 | 99.5% |
| Clc1ccc2c(c1)-c1ccccc1C1=NCCN12 | 38.1% |
| O=c1c2ccccc2sc2c(N3CCCC3)nc3ccccc3c12 | 99.1% |
| Cc1ccc(-c2nc(C#N)c(S(=O)(=O)NCCO)o2)cc1 | -20.1% (active) |
| COc1ccc(OCC(=O)Nc2ccc(-c3nc4ccccc4s3)cc2C)cc1 | 48.2% |
| Cc1cc(C#Cc2ccc(C(C)(C)C)cc2)ccc1-n1c(/C=C/c2c(Cl)cccc2Cl)nc2ccccc2c1=O | 99.6% |

| SMILES | growth |
| --- | --- |
| CC(C)[O-].CC(C)[O-].CN(CCN(C)Cc1cc(F)cc(F)c1[O-])Cc1cc(F)cc(F)c1[O-].[Ti+4] | 5.88% (active) |
| S=C(c1cccs1)N1CCN(c2cccc(Cl)c2)CC1 | 90.8% |
| COc1ccc(/C=C(/C2=NCCN2)n2ccc3ccccc32)cc1 | 92% |
| CCCCNc1nc(NC(C)(C)C)nc(NC(C)(C)C)n1 | 36.6% |
| COc1ccc(N2C(=O)C(Oc3ccccc3)C2c2ccc(C)cc2)cc1 (centres undefined) | 85.4% |
| CCc1cccc(Sc2cc(C(=O)N3Cc4ccc(OCCN(C)C)cc4C3)ccc2O)c1 | 50.3% |
| CN(C)S(=O)(=O)n1cnc([C@@H]2[C@@H]3C(=O)OC[C@@H]3C[C@]23N=CN(Cc2ccccc2)C3=O)c1 | 123% |
| Cc1nccc2c3ccc(OCc4cn(-c5ccc(Cl)cc5)nn4)cc3n(CC(C)C)c12 | -49.4% (active) |
| COc1cc(/C=C/C(=O)c2c(-c3ccc(Cl)cc3)nc3sc(C)nn23)cc(OC)c1OC | 50.6% |
| C/C(=C/CCC(C)[C@@H]1CC[C@]2(C)C3=C(CC[C@@]12C)[C@@]1(C)CCC(=O)C(C)(C)[C@@H]1CC3)C(=O)O (some centres undefined) | -58.8% (active) |
| O=c1oc2c(cc1-c1ccc(F)cc1)C(O)Oc1ccccc1-2 (centres undefined) | 101% |
| O=C(CCl)N1c2ccccc2Sc2c1ccc1ccccc21 | 62.7% |
| CC(C)n1c2ccc(Br)cc2c2c3c(c4c5ccccc5ccc4c21)C(=O)NC3=O | 100% |
| c1ccc(CCn2nnc3c(Nc4ccc(N5CCOCC5)cc4)ncnc32)cc1 | 96.7% |
| Cn1c(=O)c2[nH]c(CCCc3nc4c([nH]3)c(=O)n(C)c(=O)n4C)nc2n(C)c1=O | 109% |
| NC(=O)SCC(=O)Nc1ccccc1-c1ccccc1 | 80.3% |
| Cc1cc(Nc2nc(N3CCOCC3)nc3ccccc23)n[nH]1 | 63.1% |
| C1=C(c2ccccc2)C(c2ccc(OCCN3CCCCC3)cc2)Oc2ccccc21 (centres undefined) | 62.7% |
| Cc1[nH]c2ccccc2c1/C=N/Nc1ncnc2sc3c(c12)CCN(CC(=O)OC(C)(C)C)C3 | 12.5% |
